# Compound activity as filed in PubChem.
# Nrf2 activator = activates Nrf2 signaling; AREc32 ARE-luciferase reporter (MCF7-derived line), luminescence, 24 h; Potency, µM (top dose mostly 46.1 µM), inactives show at the highest dose activation, actives largely listed as activators; 410,000 tested, 0.31% active; AID 624171; note: % of control where 0% means no effect; nearly all actives have a fitted effect of over 65% in size
#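 Luminescent ARE reporter assay in AREc32_Fluc cells: overnight plating at 37 deg C, 24 hr compound incubation, Steady-Glo added, 30 min RT before reading.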
# TrxR1 substrate = rat thioredoxin reductase 1 substrate activity. purified TrxR1 substrate turnover, NADPH consumption readout. AID 588456. Potency, µM (doses to about 114 µM), inactives show at the highest dose activity change, negative = substrate turnover. 390,000 tested, 0.01% active. O89049; note: % is set by controls: 0 for no effect and ±100 for the full control effect; nearly all actives have a fitted effect of over 50% in size
#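 Rat TrxR1, dispensed at 90 nM, was prereduced with 400 uM NADPH (final) for 5 min at ~22 deg C, then incubated with compound 15 min before 400 uM selenite. A first-read NADPH fluorescence drop versus no-compound background flagged substrates.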
# TrxR1 inh = blocks rat thioredoxin reductase 1; O89049; recombinant rTrxR1, NADPH fluorescence consumption, selenite substrate; Potency, µM (titrated, usually from 114 µM), without a hit: top-dose activity change, negative = inhibition, most hits filed as inhibitors; 390,000 tested, 1% active; note: % is set by controls: 0 for no effect and ±100 for the full control effect; nearly all actives have a fitted effect of over 65% in size
#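 Rat TrxR1 (90 nM in the dispensed reagent) was pre-reduced with 400 uM NADPH for 5 min at room temperature, then incubated with compound for 15 min. After 400 uM selenite was added, NADPH fluorescence (Ex 340/Em 450 nm) was followed for 8 min.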
# Nrf2 block = blocks Nrf2 signaling. A549 ARE-Fluc reporter, luciferase luminescence, 18-24 h. 360,000 tested, 2.1% active. AID 504444. Potency, µM (titrated, usually from 46 µM), for inactives: at the top dose activity change, negative = inhibition, most hits filed as inhibitors; note: % is set by controls: 0 for no effect and ±100 for the full control effect; nearly all actives have a fitted effect of over 60% in size
#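 Cells were seeded and rested 2 h, then exposed to compounds for 18-24 h. CellTiter-Fluor was read first as a viability measure. BugLite was added 15 min before the final luminescent read of ARE-luciferase activity in A549 cells.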
# A549 tox-1 = counter-screen for Nrf2 inhibitors: cytotoxicity in A549 cells; A549 ARE-Fluc cells, CellTiter-Fluor viability, 18-24 h; 390,000 tested, 0.16% active; AID 504648; Potency, µM (doses to about 46 µM), for the others: top-dose activity change, negative = cytotoxicity, hits mostly inhibitors; note: % is set by controls: 0 for no effect and ±100 for the full control effect
#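 A549 ARE_Fluc cells in 5% FBS OPTI-MEM were exposed to compounds in concentration-response for 18-24 h at 37 deg C. Viability was read by CellTiter-Fluor fluorescence (Ex 405/Em 525) after 30 min, before the luciferase read.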
# GALK inh = galactokinase (human) inhibition | P51570 | Purified GALK, Kinase-Glo residual ATP luminescence | Potency, µM (series often up to 57.5 µM), inactives show top-dose activity change, negative = inhibition, hits mostly inhibitors | 270,000 tested, 0.007% active | AID 1868; note: % is set by controls: 0 for no effect and ±100 for the full control effect
#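 Galactose (100 uM) and ATP (35 uM) were turned over by 5 nM GALK for 1 h at RT. Kinase-Glo Plus then converted the remaining ATP into a luminescent signal.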
# FLuc enzyme inh = firefly luciferase inhibition, Nrf2 hit validation | 1,400 tested, 4% active | AID 720522 | Potency, µM (titrated, usually from 57.5 µM), for the others: top-dose activity change, negative = inhibition, hits mostly inhibitors | purified firefly luciferase, luminescence inhibition | shares compounds with Nrf2 block; note: % is set by controls: 0 for no effect and ±100 for the full control effect; nearly all actives have a fitted effect of over 65% in size
# Target sequence (P08659 whole entry, looked up): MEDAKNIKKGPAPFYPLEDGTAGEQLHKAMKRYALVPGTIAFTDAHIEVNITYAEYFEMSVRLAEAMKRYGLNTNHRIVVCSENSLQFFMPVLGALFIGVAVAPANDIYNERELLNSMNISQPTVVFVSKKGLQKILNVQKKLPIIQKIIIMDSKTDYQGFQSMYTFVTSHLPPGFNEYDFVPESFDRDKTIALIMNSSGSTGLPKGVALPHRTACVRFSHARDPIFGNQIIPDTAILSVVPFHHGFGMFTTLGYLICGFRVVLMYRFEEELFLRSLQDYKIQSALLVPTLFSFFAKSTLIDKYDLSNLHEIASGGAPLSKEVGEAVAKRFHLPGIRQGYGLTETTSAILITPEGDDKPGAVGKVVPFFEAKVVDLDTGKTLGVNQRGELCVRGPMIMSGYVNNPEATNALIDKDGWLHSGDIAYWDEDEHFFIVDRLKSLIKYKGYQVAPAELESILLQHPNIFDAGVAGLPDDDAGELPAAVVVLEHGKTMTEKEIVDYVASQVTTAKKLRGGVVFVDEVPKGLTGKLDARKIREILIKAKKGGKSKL
# A549 tox-2 = toxic to A549 ARE-Fluc cells in Nrf2 counterscreen | AID 720523 | shares compounds with Nrf2 block | A549 ARE-Fluc cells, cytotoxicity counterscreen | 1,400 tested, 2% active | Potency, µM (titrated, usually from 46.1 µM), for the others: at the highest dose activity change, negative = cytotoxicity, most hits filed as inhibitors;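 note: cells exposed to compounds for 18 to 24 hours; % is set by controls: 0 for no effect and ±100 for the full control effect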
# ARE-Fluc inh = reduces Nrf2 ARE reporter signal in A549 cells | shares compounds with Nrf2 block | A549 ARE-firefly luciferase reporter, luminescence | Potency, µM (doses to about 46.1 µM), inactives show at the top dose activity change, negative = inhibition, usual class: inhibitors | 1,400 tested, 74% active | AID 720524; note: % is set by controls: 0 for no effect and ±100 for the full control effect; nearly all actives have a fitted effect of over 65% in size
# An asterisk follows results filed as active; ? = inconclusive; . = no result shown; [ ] = another dose, or the depositor's remark. Rows were chosen to be rich in hits. Some 3% of all compounds tested hit in one or more screens of this group. Calls come from the whole dose curve; as a rule, active = well fitted curve in the direction sought with a large enough effect; inconclusive = small, poorly fitted or top-dose-only effect, or another doubt; inactive = no such curve, though single readings can be large; an effect the other way counts as inactive or inconclusive. Potency is the fitted concentration of half-maximal effect.
SMILES,Nrf2 activator,TrxR1 substrate,TrxR1 inh,Nrf2 block,A549 tox-1,GALK inh,FLuc enzyme inh,A549 tox-2,ARE-Fluc inh
Cn1c2ccccc2c2cnn(CC(=O)N3CCN(c4cccc(C(F)(F)F)c4)CC3)c(=O)c21,0%,5%,5%,27%,0%,.,.,.,.
O=C1CC(Sc2ncccn2)C(=O)N1c1ccccc1 (configuration not stated),0%,-5%,-17%,0%,-5%,1%,.,.,.
C#CCOC(=O)CCCN1C(=O)c2cccc3cccc(c23)C1=O,9%,.,.,.,.,.,.,.,.
COc1cc(NCCCC(C)N)c2ncccc2c1 (configuration not stated),-4%,-7%,-25%,5.8µM*,?,0%,-4%,-23%,?
Cc1cc(Cl)c(S(=O)(=O)N2CCSCC2)cc1OCC(=O)NC1CCCCC1,2%,-9%,0%,6.5µM*,?,4%,-1%,-24%,4.6µM*
NNC(=O)COc1ccccc1[N+](=O)[O-],0%,-2%,20%,12%,2%,4%,.,.,.
CC(C)(C)c1ccc(CN(Cc2ccco2)c2cnc(S(C)(=O)=O)nc2C(=O)Nc2ccc(F)cc2)cc1,7%,-11%,-22%,2%,3%,.,.,.,.
CN(c1ccccc1)c1nc(C#N)nc(N2CCOCC2)n1,.,-14%,-25%,8.2µM*,-8%,.,-23%,-12%,?
COC(=O)C1Cc2ccccc2CN1C(=O)CCl (configuration not stated),?,7%[57.1 µM],14µM*,-24%,-3%,1%,.,.,.
Cn1c(=O)c2c(nc(SCC(=O)Nc3ccc(OC(F)(F)F)cc3)n2Cc2cccc(C(F)(F)F)c2)n(C)c1=O,0%,-12%,1%,7.3µM*,?,.,2%,?,15µM*
COC(=O)c1[nH]c2ccc(C)cc2c1NC(=O)CN1CCN(c2ccc(F)cc2)CC1,1%,14%,12%,8.9µM*,?,3%,-14%,-19%,8.2µM*
COCCNc1oc(-c2ccc(COc3ccc(OC)cc3)o2)nc1C#N,4%,26%,16%,?,1%,.,.,.,.
C(=Nc1cnc2ccccc2c1)c1ccnc2ccccc12,.,91%,12%,.,.,.,.,.,.
COc1ccc(-c2csc(NC(=O)Cc3ccccc3)n2)cc1OC,-1%,4%,15%,2.6µM*,-9%,-3%,-25%,-3%,.
CC12C=CC(=O)C=C1CCC1C3CCC(O)(C(=O)CO)C3(C)CC(O)C12F (configuration not stated),2%,12%[57.1 µM],7%[11.4 µM],0.01µM*,-5%,.,4%,-8%,0.01µM*
O=C(Cc1cccc([N+](=O)[O-])c1)NCc1nc2cccnc2n1Cc1ccc(F)cc1,0%,5%[57.1 µM],18%[57.1 µM],.,4%,.,.,.,.
COc1cccc(-c2nnc3n2N=C(C(C)(C)C)CS3)c1,-1%,-6%[57.1 µM],10%,7.3µM*,-27%,-3%,-2%,?,.
Cc1ccccc1Nc1cc(C(=O)NCc2cccs2)c2ccccc2n1,6%,-2%,25%,-2%,10%,.,.,.,.
C(=N\Nc1nc(-c2ccccc2)cs1)/c1cccnc1,11%,-1%[57.1 µM],-16%,17%,-5%,0%,.,.,.
Nc1nncn1C(=O)c1ccc(Cl)cc1Cl,-2%,7%[57.1 µM],7%[57.1 µM],1.6µM*,-1%,-2%,-10%,-20%,.
CC(C)(C)c1ccc(C(=O)N2CCCCCC2=O)cc1,-2%,-16%,-6%,9.2µM*,-8%,0%,?,-11%,3.7µM*
CCOCCc1nn2c(=O)cc(COC(=O)COc3ccc(C)c(C)c3)nc2s1,-1%,4%[57.1 µM],10%[57.1 µM],?,-4%,.,.,.,.
O=C(N/N=C(\Cc1ncc[nH]1)c1ccccc1)c1cccnc1,2%,4%[57.1 µM],22%[57.1 µM],2.3µM*,-16%,-1%,-2%,-11%,8.2µM*
O=S(=O)(c1ccc(NC(=S)NCCC(c2ccccc2)c2ccccc2)cc1)N1CCOCC1,1%,-8%,-3%,4.1µM*,?,-3%,-12%,-25%,?
COc1cccc(/C=C/c2onc(C)c2S(=O)(=O)N2CCC(C(=O)N3CCC(C)CC3)CC2)c1,0%,5%[57.1 µM],28%[57.1 µM],.,-7%,.,.,.,.
SMILES,Nrf2 activator,TrxR1 substrate,TrxR1 inh,Nrf2 block,A549 tox-1,GALK inh,FLuc enzyme inh,A549 tox-2,ARE-Fluc inh
C1=C2C[N+]3(CCCC3)CC2Cc2ccc3ccccc3c21 (configuration not stated),-2%,3%,0%,2.1µM*,-17%,-1%,-1%,-13%,7.3µM*
CCS(=O)(=O)NCCc1csc2nc(-c3ccc(C)cc3)nn12,10%,4%[57.1 µM],12%[57.1 µM],.,-4%,.,.,.,.
Cc1ccc2c(c1)N(C(=O)N1CCC(C(=O)NC3CCCCCC3)CC1)CC(C)O2 (configuration not stated),1%,0%,19%,0%,8%,.,.,.,.
O=[N+]([O-])c1cccc2nc3ccccc3c(NCCCn3ccnc3[N+](=O)[O-])c12,13%,4%[57.1 µM],8%[11.4 µM],0.15µM*,?,.,?,?,.
CCN(CC)S(=O)(=O)c1ccc(NC(=O)c2ccc3c(=O)n4c(nc3c2)CCCCC4)cc1,0%,9%,20%,9.2µM*,?,.,-9%,-15%,8.2µM*
CCOC(=O)c1cc(-c2ccc(C)cc2)n(CCC(=O)NCc2ccccc2)c1C,0%,-4%,-4%,8.2µM*,-21%,.,1%,-15%,-23%
O=C(Nc1cccc(S(=O)(=O)Nc2ccc(Cl)cc2)c1)c1ccc(Cl)nc1,0%,-8%,1%,3.3µM*,?,-1%,-16%,-22%,4.1µM*
O=C(CN1C(=O)NC2(CCc3ccccc32)C1=O)Nc1ccccc1C(F)(F)F (configuration not stated),0%,-2%,14%,1%,0%,.,.,.,.
Cc1ccc(S(=O)(=O)N(C)c2ccc3c(c2)C(=O)c2ccccc2-3)cc1,8%,.,.,.,.,.,.,.,.
